# Assay results taken from ChEMBL document CHEMBL3988442, “University of Dundee, Small-Polar-MMV Screening Library” (2021).
# Screen size: about 69,000 compounds; about 1,000 (1.4%) showed an effect of 50% or more. This is one part of a sample in which strong results are shown more often than they occur.
# System: Leishmania donovani
# Experiment: Leishmania intramacrophage assay
# Assay type: functional, organism-based
# Set-up: scale not given: in the data most compounds retested in dose-response had high values
Structure (SMILES),"Percent Effect (30.3 µM, […]) [%]","Percent Effect (30 µM, 30.03 µM) [%]"
NCC1[C@H]2CN(Cc3cccc(Cl)c3)C[C@@H]12 (some centres undefined),88.17,
O=C(O)C(F)(F)F.O=C(O)C(F)(F)F.c1cncc(COC[C@@H]2CCC[C@]23CNCCO3)c1,27.95,
CC(C)N1CC[C@@H]2OC[C@H](C(=O)Nc3cccnc3)C[C@@H]2C1.O=C(O)C(F)(F)F.O=C(O)C(F)(F)F,-12.98,
O=C(N1CCOCC1)[C@@]12CCO[C@@H]1CCN(Cc1ccncc1)C2.O=C(O)C(F)(F)F.O=C(O)C(F)(F)F,2.48,
CCOc1ccc(C2SCC(=O)Nc3c2c(=O)[nH]n3C(C)C)cc1 (centres undefined),-0.8562,
CC(N)Cc1ccccc1Sc1ccccc1.O=C(O)/C=C\C(=O)O (centres undefined),100.2,
Fc1ccccc1CN1C[C@@H]2OCCN(c3ncccn3)[C@@H]2C1,15.52,
O=C(O)C(F)(F)F.O=C(O)C(F)(F)F.O=C(O)C(F)(F)F.c1ccc(CO[C@@H]2CN(Cc3cccnc3)[C@@H]3COC[C@@H]32)nc1,-0.4082,
COCC1CN(c2ccc(C#N)c(Cl)c2)CCO1 (centres undefined),27.15,
N#Cc1ccc(NC2CCN(c3ncccn3)CC2)cc1Cl,-22.27,
C[C@H]1C[C@H]2CN(Cc3ccccn3)CC[C@@H]2O1.O=C(O)C(F)(F)F.O=C(O)C(F)(F)F,19.92,
CC(C)NC(=O)[C@@H]1C[C@H]2NCC[C@H]2O1.Cl,56.79,
COc1ccc(-c2ccccc2CCN)c(OC)c1,75.35,
O=C(Nc1ccc(F)cc1)N1CCC(CO)(Nc2ccccc2)CC1,1.566,
COCCN1CC[C@@H]2CN(Cc3cccnc3OC)C[C@@H]2C1.O=C(O)C(F)(F)F.O=C(O)C(F)(F)F,55.04,
O=C(O)C(F)(F)F.O=C(O)C(F)(F)F.c1cncc(CO[C@H]2CN(Cc3ccco3)[C@@H]3COC[C@H]23)c1,63.54,
Cc1noc(C)c1CN1C[C@@H]2CC(F)(F)C[C@@H]2C1.O=C(O)C(F)(F)F,4.682,
Cc1ccc(CN2CCC3(CC2)C(=O)Nc2ccccc23)s1.O=C(O)C(F)(F)F,7.529,
CCN1CCC2(CC1)C(=O)Nc1ccc(C(=O)NC)cc12.O=C(O)C(F)(F)F,1.318,
O=C(N[C@@H]1CN[C@@H]2CCCO[C@@H]21)c1cscn1.O=C(O)C(F)(F)F,4.147,
Cl.Cl.NC[C@H]1[C@H]2CN(Cc3ccccc3)C[C@@H]12,,3.608
Cc1c(C2N3C[C@]4(C)CN2C[C@](C)(C3)C4=O)[nH]c(=O)[nH]c1=O (some centres undefined),18.9,
Cc1cc(CN2CC[C@H]3C[C@@H](c4nccs4)O[C@@H]3C2)no1,12.1,
Cc1ccc(CN2C[C@@H]3CCN(Cc4ccncc4)C(=O)[C@H]3C2)s1.O=C(O)C(F)(F)F.O=C(O)C(F)(F)F,7.943,
Fc1cnc(N2CCN3C[C@H](Oc4cncnc4)C[C@H]3C2)nc1.O=C(O)C(F)(F)F.O=C(O)C(F)(F)F,16.13,

Structure (SMILES),"Percent Effect (30.3 µM, […]) [%]","Percent Effect (30 µM, 30.03 µM) [%]"
CCCN1CCC[C@]2(CCC(=O)N2Cc2ccncc2)[C@H]1CC.O=C(O)C(F)(F)F.O=C(O)C(F)(F)F,-2.592,
CC(C)CN1CCC2(CC1)C(=O)Nc1ccc(C(=O)NC(C)C)cc12.O=C(O)C(F)(F)F,-1.007,
Cc1cccc(NC(=O)N2CCC(CO)(Nc3ccccc3)CC2)c1,33.34,
CN1C[C@H](NC(=O)c2cscn2)[C@@H]2OCCC[C@@H]21.O=C(O)C(F)(F)F,54.94,
Fc1cnc(N2CCCC3(CN(Cc4cccs4)CCO3)C2)nc1.O=C(O)C(F)(F)F (centres undefined),-13.69,
O=C(O)C(F)(F)F.c1cnc(N2CCCC3(CCN(CC4CCC4)C3)C2)nc1 (centres undefined),67.66,
O=C(Cc1ccncc1)N1C[C@H]2CC[C@@H]1CN(Cc1cccnc1)C2,24.39,
COc1ncccc1CN1C[C@H]2CCN(C(C)C)C[C@H]2C1.O=C(O)C(F)(F)F.O=C(O)C(F)(F)F,-4.656,
Cl.Cl.c1cc(COC[C@@H]2CCC[C@@]23CNCCO3)ccn1,,8.265
CNS(=O)(=O)CC(=O)NC(C)Cc1ccccc1Br (centres undefined),6.804,
CNC(=O)CN1CCC12CCN(C(=O)Cc1ccccc1)C2.O=C(O)C(F)(F)F (centres undefined),9.106,
Fc1cccc(CN2C[C@@H]3CN(c4ncccn4)C[C@@H]3C2)c1.O=C(O)C(F)(F)F.O=C(O)C(F)(F)F,8.696,
Fc1cccnc1O[C@H]1CN(Cc2ccoc2)[C@@H]2CCCO[C@H]12.O=C(O)C(F)(F)F.O=C(O)C(F)(F)F,9.385,
Cc1cc(CNC2(c3ccccc3)CCCCC2)no1,4.963,
Cn1nc(CN2CCCCC(N)C2)c2c(Cl)cccc21 (centres undefined),74.89,
Cc1cc(CN2C[C@@H]3COC[C@]3(CN(C)C)C2)no1.O=C(O)C(F)(F)F.O=C(O)C(F)(F)F,,-27.07
CC[C@H](C)[C@@H](CO)NC(C)Cc1ccccc1F (some centres undefined),2.411,
COc1ccnc(N2C[C@@H]3CC[C@H](C2)N(CC2CC2)C3)n1,37.63,
O=C(O)C(F)(F)F.O=C(O)C(F)(F)F.c1ccc(CO[C@@H]2CN(Cc3nccs3)[C@@H]3COC[C@@H]32)nc1,56.79,
CCCn1cc(C(=O)NCCCC(N)=O)c2ccccc21,41.21,
Cc1ccc(N2CCO[C@H]3CN(Cc4ccccn4)C[C@H]32)nn1.O=C(O)C(F)(F)F.O=C(O)C(F)(F)F.O=C(O)C(F)(F)F,63.6,
O=C(O)C(F)(F)F.O=C(O)C(F)(F)F.O=C(O)C(F)(F)F.c1ccc(CN2C[C@@H]3OCCN(c4ncccn4)[C@@H]3C2)nc1,,-0.09782
CN(C)c1nccc(N2CCO[C@H]3CN(Cc4ccsc4)C[C@H]32)n1.O=C(O)C(F)(F)F,,28.84
CN(C)C[C@H]1C[C@@H]2CN(Cc3ccco3)C[C@@H]2O1.O=C(O)C(F)(F)F.O=C(O)C(F)(F)F,-9.327,
